Experimental data published in PubChem BioAssay (NCATS).
Results filed as inconclusive are left out. Calls of active or inactive are those of the source. Calls come from the whole dose curve; as a rule, active = well fitted curve in the direction sought with a large enough effect; inconclusive = small, poorly fitted or top-dose-only effect, or another doubt; inactive = no such curve, though single readings can be large; an effect the other way counts as inactive or inconclusive.

Assays:
[1] = OV-KATE Cancer Cell Toxicity qHTS against the NCATS CANVASS Library (AID 1347345); conditions: OV-KATE cells viability, CellTiter-Glo luminescence, 72 h; series mostly up to 38.3 µM; note: potency is the fitted concentration of half-maximal effect
Outline: (§1)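 1000 cells/well seeded and rested 4 h at 37 °C before pin transfer of compounds in an 11-pnt series. Exposure 72 h at 37 °C/5% CO2; viability by CellTiter-Glo luminescence after 15 min at room temperature.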

[2] = HPAF-II Cancer Cell Toxicity qHTS against the NCATS CANVASS Library (AID 1347346); conditions: HPAF-II viability, CellTiter-Glo ATP luminescence, 72 h; series mostly up to 38.3 µM; note: nearly all actives have a fitted effect of over 55% in size; note: potency is the fitted concentration of half-maximal effect
Outline: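 Cytotoxicity read-out was CellTiter-Glo luminescence after 72 h at 37 degrees C exposure of HPAF-II cells (1000/well) to compounds in an 11-point titration.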

[3] = UWB1.289 Cancer Cell Toxicity qHTS against the NCATS CANVASS Library (AID 1347347); conditions: UWB1.289 viability, CellTiter-Glo luminescence, 72 h; series mostly up to 38.3 µM; note: nearly all actives have a fitted effect of over 60% in size; note: potency is the fitted concentration of half-maximal effect
Outline: as §1

[4] = Panc-1005 Cancer Cell Toxicity qHTS against the NCATS CANVASS Library (AID 1347349); conditions: Panc-1005 viability, CellTiter-Glo luminescence, 72 h; series mostly up to 38.3 µM; note: nearly all actives have a fitted effect of over 60% in size; note: potency is the fitted concentration of half-maximal effect
Outline: as §1

[5] = SW1088 Cancer Cell Toxicity qHTS against the NCATS CANVASS Library (AID 1347350); conditions: SW1088 viability, CellTiter-Glo luminescence, 72 h; series mostly up to 38.3 µM; note: nearly all actives have a fitted effect of over 75% in size; note: potency is the fitted concentration of half-maximal effect
Outline: as §1

[6] = U-118MG Cancer Cell Toxicity qHTS against the NCATS CANVASS Library (AID 1347351); conditions: U-118MG viability, CellTiter-Glo luminescence, 72 h; series mostly up to 38.3 µM; note: potency is the fitted concentration of half-maximal effect
Outline: as §1

[7] = A2780 Cisplatin Sensitive Ovarian Cancer Cell Toxicity qHTS against the NCATS CANVASS Library (AID 1347353); conditions: A2780 ovarian cancer viability, ATPLite luminescence, 72 h; series mostly up to 46.1 µM; note: nearly all actives have a fitted effect of over 60% in size; note: potency is the fitted concentration of half-maximal effect
Outline: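 Cisplatin-sensitive A2780 ovarian cells (750/well) received compound in 11 concentrations, and were incubated 72 h at 37 °C. ATP content was measured by ATPLite luminescence; bortezomib served as control.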

[8] = UWB1.289-WTBRCA1 Cancer Cell Toxicity qHTS against the NCATS CANVASS Library (AID 1347354); conditions: UWB1.289-WTBRCA1 viability, CellTiter-Glo luminescence, 72 h; series mostly up to 38.3 µM; note: potency is the fitted concentration of half-maximal effect
Outline: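 Toxicity was measured as CellTiter-Glo luminescence after 72 h exposure to an 11-point compound series. Compound was added to 1000 cells/well 4 h after seeding.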

[9] = HPAF-II 24hr Apoptosis Induction qHTS against the NCATS CANVASS Library (AID 1347356); conditions: HPAF-II caspase-3/7 Caspase-Glo luminescence; series mostly up to 46.1 µM
Outline: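 Caspase-Glo 3/7 luminescence, read after 15 min room-temperature development, measures apoptosis in HPAF-II cells treated 24 h at 37 degrees C with an 11-point concentration series; 500 cells/well; doxorubicin control.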

[10] = SDT Cancer Cell Toxicity qHTS against the NCATS CANVASS Library (AID 1347365); conditions: SDT dog glioma viability, ATP luminescence, 72 h; series mostly up to 46.1 µM; note: nearly all actives have a fitted effect of over 60% in size; note: potency is the fitted concentration of half-maximal effect
Outline: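 Cytotoxicity taken from CellTiterGlo ATP luminescence after 72 hr at 37C, 5% CO2. Canine glioma line SDT, 500 cells/well, treated at 11 concentrations; bortezomib dose series as control.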

[11] = G06 Cancer Cell Toxicity qHTS against the NCATS CANVASS Library (AID 1347368); conditions: G06 dog glioma cells, viability ATP luminescence, 72 h; series mostly up to 46.1 µM; note: nearly all actives have a fitted effect of over 60% in size; note: potency is the fitted concentration of half-maximal effect
Outline: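 Viability measured by CellTiterGlo ATP luminescence after 72 hr at 37C, 5% CO2. Canine G06 glioma cells plated at 500/well. Compounds tested as 11-point qHTS titrations.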

[12] = MCF7 Cancer Cell Toxicity qHTS against the NCATS CANVASS Library (AID 1347369); conditions: MCF7 viability, ATP luminescence (CellTiter-Glo), 72 h; series mostly up to 46 µM; note: potency is the fitted concentration of half-maximal effect
Outline: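 MCF7, 500 cells/well; cpds 11-pt qHTS; 72 hr, 37C/5% CO2; CellTiterGlo ATP luminescence.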

[13] = qHTS for Hypoxia signaling pathway (HIF-1) antagonists against the NCATS CANVASS Library (AID 1347374); conditions: HRE-bla ME-180 cells, HIF-1 beta-lactamase reporter, CoCl2; series mostly up to 38.3 µM; note: nearly all actives have a fitted effect of over 60% in size; note: potency is the fitted concentration of half-maximal effect
Outline: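 Antagonism scored as loss of CoCl2-driven (60 uM stock added) HRE beta-lactamase signal, read by CCF4 FRET at 460/530 nm. Compounds were tested in an 11-point series on ME-180 reporter cells for 17 hrs at 37C, with parallel CellTiter-Glo cytotoxicity.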

[14] = DH5-alpha competent E. coli microbial cell viability qHTS against the NCATS CANVASS Library (AID 1347377); conditions: BacTiter-Glo ATP luminescence, overnight; series mostly up to 46.1 µM
Outline: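 Bacterial viability as ATP-dependent luminescence (BacTiter-Glo), read after overnight 37 °C exposure of DH5-alpha competent E. coli to compounds in 11-point titration.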

[15] = qHTS for Antimalaria activity screened against the NCATS CANVASS Library (AID 1347380); note: nearly all actives have a fitted effect of over 40% in size; note: potency is the fitted concentration of half-maximal effect; conditions: P. falciparum Dd2 growth, SYBR Green fluorescence, 72 h; series mostly up to 28.7 µM
Outline: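 SYBR Green fluorescence at 485/535 nm was read 18 hr after lysis. This followed a 72 hr incubation at 37C in 5% O2, 5% CO2 of Dd2-infected erythrocytes (0.3% parasitemia, 2.5% final hematocrit) with compounds titrated over 11 concentrations.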

[16] = qHTS assay for small molecule disruptors of mitochondrial membrane potential screened against the NCATS CANVASS Library (AID 1347389); conditions: HepG2 mitochondrial membrane potential, m-MPI red/green ratio, 1.5 h; series mostly up to 46.1 µM; note: nearly all actives have a fitted effect of over 60% in size; note: potency is the fitted concentration of half-maximal effect
Outline: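 Mitochondrial membrane potential in HepG2: 1 h compound treatment (11-point concentration series), 30 min m-MPI dye at 37C, then dual fluorescence of J-aggregates (ex 540/em 590) and monomers (ex 490/em 535); lower red/green ratio indicates depolarization.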

[17] = qHTS for activators of Nrf2/ARE signaling pathway screened against the NCATS CANVASS Library (AID 1347391); conditions: ARE-bla HepG2, beta-lactamase reporter, 16 h; series mostly up to 46.1 µM; note: nearly all actives have a fitted effect of over 60% in size; note: potency is the fitted concentration of half-maximal effect
Outline: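 Eleven-point qHTS, 16 h treatment of HepG2 cells carrying an ARE-driven beta-lactamase reporter; CCF4 ratio read (405 nm excitation, 460 and 530 nm emission), with CellTiter-Glo ATP luminescence for viability.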

[18] = qHTS for inhibitors of ER calcium dysfunction: SERCaMP assay screened against the NCATS CANVASS Library (AID 1347393); conditions: SH-SY5Y GLuc-SERCaMP (Gaussia luciferase released on ER calcium loss) secretion, thapsigargin, luminescence; series mostly up to 76.6 µM; note: nearly all actives have a fitted effect of over 40% in size; note: potency is the fitted concentration of half-maximal effect
Outline: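 qHTS in SH-SY5Y reporter cells: 16 h compound pretreatment, 4 h thapsigargin, then secreted Gaussia luciferase measured by luminescence.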

[19] = Vero-766 cells viability qHTS against the NCATS CANVASS Library: Counterscreen for Zika virus inhibition assay (AID 1347394); conditions: Vero 766 viability, CellTiter-Glo luminescence, 72 h; series mostly up to 46.1 µM; note: nearly all actives have a fitted effect of over 60% in size; note: potency is the fitted concentration of half-maximal effect
Outline: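 Uninfected Vero 766 (African green monkey) cells, 1000/well, attached overnight, then exposed 72 h at 37C to compounds (11-point qHTS). Viability read by CellTiter-Glo luminescence; media-only wells served as 100% inhibition.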

[20] = qHTS for inhibitors of Wild type Zika virus screened against the NCATS CANVASS Library (AID 1347396); conditions: Vero cells, Zika virus CPE, CellTiter-Glo, 72 h; series mostly up to 45.9 µM;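 note: ATP luminescence of surviving cells so rescue from viral cell killing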
Outline: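 Vero 766 cells, 1000/well, o/n attach; cpds pin-transferred (11-pt qHTS); WT Zika added; 72 h, 37C, 5% CO2; CellTiter Glo lumi. Uninfected + vehicle = 100% inhibition.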

Measured: Potency

O=Cc1ccc2n1C[C@]1(C[C@H](O)[C@@H](CO)O1)OC2
inactive: all assays above

COc1ccc(-c2oc3cc(OC)cc(OC)c3c(=O)c2O)cc1
active: [3] 18.8 µM | [10] 10.5 µM | [11] 9.35 µM | [13] 0.472 µM
not listed: [5] | [7] | [15] | [18]
inactive: all other assays above

COC(=O)c1cccc2oc(-c3cccc4oc(-c5c(C)cccc5O)nc34)nc12
inactive: [1] | [6] | [9] | [20]
active: [2] 2.66 µM | [3] 5.29 µM | [5] 0.168 µM | [7] 3.32 µM | [13] 0.941 µM | [17] 1.86 µM

C[C@@]12CCC[C@@](C)(C(=O)O)[C@H]1C[C@@H](O)[C@@]13C[C@@H](CC[C@@H]21)[C@](C)(O)C3
not listed: [12]
inactive: all other assays above

O=C1CC(c2ccc(O)cc2)Oc2ccccc21 (configuration not stated)
active: [3] 3.75 µM | [10] 20.9 µM | [16] 14.8 µM | [18] 34.3 µM
not listed: [7] | [8] | [11] | [12] | [14] | [17]
inactive: all other assays above

C=C(Cl)[C@](Cl)(CBr)CC[C@@H](Br)C(C)(C)Cl
inactive: [9] | [11] | [14] | [16] | [20]
active: [1] 10.6 µM | [2] 6.68 µM | [3] 14.9 µM | [4] 3.75 µM | [5] 2.98 µM | [6] 8.41 µM | [8] 18.8 µM | [12] 6.59 µM

C=C(C)C(=O)O[C@H]1C[C@@]2(C)OC(=CC2=O)/C(C)=C\[C@H]2OC(=O)C(=C)[C@H]12
inactive: [9] | [14]
active: [1] 2.11 µM | [2] 6.68 µM | [3] 9.41 µM | [4] 1.88 µM | [5] 6.68 µM | [7] 0.662 µM | [8] 10.6 µM | [10] 1.66 µM | [11] 2.09 µM | [13] 1.67 µM | [15] 0.265 µM | [16] 18.6 µM | [18] 0.216 µM | [19] 13.2 µM

O=C1CC(c2ccc(O)cc2)Oc2cc(O)cc(O)c21 (configuration not stated)
not listed: [9] | [13] | [15] | [16] | [18]
inactive: all other assays above

O=C1c2c(O)cc(O)cc2OC(c2ccc(O)cc2)C1O (configuration not stated)
active: [15] 0.0053 µM | [16] 11.7 µM
not listed: [9] | [13] | [18]
inactive: all other assays above

CO[C@@H]1[C@H](O)[C@@H](C)O[C@@H](OC[C@@H]2C(C)OC(=O)/C=C/[C@H](C)C(O[C@@H]3O[C@H](C)CC4(OC(=O)O[C@@H]4C)C3O)[C@@H](C)CC(C)C(=O)/C=C/[C@H]3OC23)[C@@H]1OC (some centres not stated)
inactive: [2] | [5] | [9] | [12] | [14] | [16] | [19] | [20]
active: [3] 18.8 µM | [6] 16.8 µM | [7] 11.8 µM | [10] 16.6 µM | [11] 16.6 µM | [13] 18.8 µM | [15] 14.9 µM | [17] 3.71 µM | [18] 8.6 µM
